PubChem BioAssay (NCI)
The panel holds about 79,000 compounds, 15% with a hit somewhere; the sample as a whole holds those more often. Activity calls are given as the source filed them. Cut-off read from the data, not from the text of the source: active = growth inhibition above about 70%; inactive = the rest.

Legend:
[1] = NCI Yeast Anticancer Drug Screen. Data for the rad50 strain (AID 155);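 note: 0% = growth of vehicle-only cultures of the same strain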; conditions: S. cerevisiae rad50 strain growth inhibition; at 50.0 µM; active compounds read high
How it was run: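 Cells are treated with compound, grown, and their growth is then scored against vehicle-only cultures of the same repair-deficient yeast strain.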

[2] = NCI Yeast Anticancer Drug Screen. Data for the mec2-1 strain (AID 157); conditions: S. cerevisiae mec2-1 strain, at 50.0 µM, active compounds read high
How it was run: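 mec2-1 yeast strain, carrying an alteration in DNA damage repair or cell cycle control, was exposed to compounds; growth inhibition was measured relative to vehicle-treated controls.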

[3] = NCI Yeast Anticancer Drug Screen. Data for the sgs1 mgt1 strain (AID 161);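 note: 0% = growth of cultures given vehicle only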; conditions: S. cerevisiae sgs1 mgt1 strain, at 50.0 µM, active compounds read high
How it was run: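 Percent growth inhibition was derived by comparing compound-exposed mutant yeast with vehicle-exposed cultures. The strain carries alterations in DNA damage repair.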

[4] = NCI Yeast Anticancer Drug Screen. Data for the cln2 rad14 strain (AID 165);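 note: 0% = growth equal to vehicle treated cultures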; conditions: S. cerevisiae cln2 rad14 strain, at 50.0 µM, active compounds read high
How it was run: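 Yeast carrying cln2 and rad14 alterations (cell cycle control and DNA damage repair) were exposed to compounds. Growth inhibition was measured against vehicle-treated controls.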

[5] = NCI Yeast Anticancer Drug Screen. Data for the bub3 strain (AID 167); conditions: S. cerevisiae bub3 mutant strain, at 50.0 µM, active compounds read high
How it was run: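 Part of a panel of yeast mutants defective in DNA damage repair or cell cycle regulation. Each strain is grown with compound, and inhibition is calculated relative to solvent-treated cultures.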

[6] = NCI Yeast Anticancer Drug Screen. Data for the mlh1 rad18 strain (AID 175); conditions: S. cerevisiae mlh1 rad18 strain growth inhibition; at 50.0 µM; active compounds read high
How it was run: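 Growth inhibition of the yeast strain was measured after compound exposure and expressed relative to vehicle-treated controls. The strain carries defined defects in DNA damage repair.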

Measured: growth inhibition

CNc1ccccc1C(=O)O
inactive: [1] -19.8% | [2] -7.3% | [3] 10.5% | [4] -9.75% | [5] -12.2% | [6] 3.15%

N#Cc1ccc(C(Cl)(Cl)Cl)cc1
inactive: [1] 1.5% | [2] -17.6% | [3] -5.8% | [4] -25.4% | [5] -3.15% | [6] -5.65%

CC(=O)CC(C)C(=O)O (stereo unspecified) (tested in a mixture with another compound)
inactive: [1] -5.9% | [2] -11% | [3] -16.6% | [4] -6.55% | [5] -5.6% | [6] -20.6%

C1CCN2CC34CC(CC5CCCN(C6CCCC3N6)C54)C2C1 (stereo unspecified)
inactive: [1] -19.5% | [2] -43.1% | [3] -22.1% | [4] 10.7% | [5] -36.3% | [6] -99.8%

CCOP(=O)(OCC)/C(C#N)=C/C=C/c1ccco1
inactive: [1] 2.65% | [2] -21.3% | [3] -30.7% | [4] 4.2% | [5] -40.1% | [6] 1.8%

CC(=O)Cc1c[nH]c2ccccc12
inactive: [1] -25.2% | [2] -41.3% | [3] -9.35% | [4] -1.5% | [5] -28.2% | [6] -25.2%

CCCCOP(=O)(/C=C/c1cccs1)OCCCC
inactive: [2] 37% | [4] 7.95% | [5] 61.5% | [6] 37.1%
active: [1] 81.2% | [3] 79%

CCOP(O)OCC
inactive: [1] 0.6% | [2] 11.4% | [3] -5.25% | [4] 23.9% | [5] -5.2% | [6] -1.35%

CN(C)[C@@H]1C(=O)C(C(N)=O)=C(O)[C@@]2(O)C(=O)C3=C(O)c4c(O)ccc(Cl)c4[C@@](C)(O)[C@H]3C[C@@H]12
inactive: [1] -16.9% | [2] 1.1% | [3] 13.2% | [4] -6.6% | [5] -8.8% | [6] -4.1%

CCCCC(CC)COP(=S)(S)OCC(CC)CCCC.[Sn] (stereo unspecified)
inactive: [1] -7.7% | [2] -10.4% | [3] -6.5% | [4] -46.9% | [5] 13.8% | [6] -7.7%

CN(C)C(=O)C(CC[N+](C)(C)C)(c1ccccc1)c1ccccc1
inactive: [1] 8.65% | [2] 5.5% | [3] 5.55% | [4] 24.7% | [5] -3.9% | [6] -10.1%

CC(=O)[CH-]C(C)=O.CC(=O)[CH-]C(C)=O.CC(=O)[CH-]C(C)=O.[Cl-].[Hf+4]
inactive: [1] 3.85% | [2] -1.25% | [3] -16.6% | [4] 21.4% | [5] -9.75% | [6] -6.35%

c1ccc2c(c1)SCCC2NC1=NCCO1 (stereo unspecified)
inactive: [1] -15.2% | [2] -13.6% | [3] -9% | [4] 9.45% | [5] 8.7% | [6] -36.3%

O=C(O)CC(=O)O.[NH-]C1CCCCC1[NH-].[Pt+2] (stereo unspecified)
inactive: [1] 23.7% | [2] 4.35% | [3] 21.4% | [4] 30.4% | [5] 21.4% | [6] 13.8%

O=C1/C(=C\c2ccc([N+](=O)[O-])cc2)N2CCC1CC2
inactive: [1] -8.3% | [2] 5.3% | [3] -3.65% | [4] -0.45% | [5] 1.75% | [6] 7.05%

CCCCCSP(SCCCCC)c1ccccc1
inactive: [2] 67.3% | [4] 37.6% | [5] 40.4% | [6] 61.8%
active: [1] 79.8% | [3] 79.5%

CNCCc1ccccc1
inactive: [1] 26% | [2] 6.05% | [3] 14.3% | [4] 14.6% | [5] -33.8% | [6] -3.05%

CN(C)C1=C(N2CC2)C(=O)C(N(C)C)=C(N2CC2)C1=O
inactive: [1] 17.2% | [2] 9.9% | [3] 14.6% | [4] 9.3% | [5] 1% | [6] 23.7%

Cc1ccccc1NC(N)=S
inactive: [1] 27.6% | [2] 9.15% | [3] -8.2% | [4] 1.55% | [5] 5.4% | [6] 15.7%

Nc1cc(Cl)ccc1Cl
inactive: [1] 1.1% | [2] -11.3% | [3] -19.2% | [4] -24.9% | [5] 1.15% | [6] -11.8%

CC(Cc1cccc2c1Nc1ccccc1S2)N(C)CCO (stereo unspecified)
inactive: [1] -60.2% | [2] -40.5% | [3] -28.6% | [4] -5.25% | [5] -25.4% | [6] -30.1%

O=C1C2C3c4ccccc4C(C2C(=O)N1c1ccccc1)[n+]1ccccc13 (stereo unspecified)
inactive: [1] 47.8% | [2] 16.1% | [3] 41.7% | [4] -13.2% | [5] 7.1% | [6] 30.2%

Nc1nc(N)c(N)c(N)n1
inactive: [1] 3.05% | [2] 1.8% | [3] 14.6% | [4] -3.05% | [5] -3.05% | [6] 34.2%

CCCCC[As](=O)(O)O
inactive: [1] 12.2% | [2] -6.4% | [3] 1.2% | [4] -5.6% | [5] 4.3% | [6] 7.95%

OC1[C@@H]2[C@@H](O)CCCN2C[C@@H](O)[C@H]1O (stereo partly specified)
inactive: [1] -53.2% | [2] -93% | [3] -31.9% | [4] -20.6% | [5] 1.05% | [6] -28.1%

O=C(CCBr)Nc1ccc(Cl)cc1C(=O)c1ccccc1
inactive: [1] 6.65% | [2] 5.5% | [3] 10.2% | [4] -2% | [5] 54.8% | [6] -5.95%

COc1ccc(CC(C)NO)cc1 (stereo unspecified)
inactive: [1] -16.2% | [2] 8.8% | [3] -11.9% | [4] 11.7% | [5] 2.35% | [6] -32.5%

[C-]#[O+].[C-]#[O+].[C-]#[O+].[C-]#[O+].[Cr].c1ccc([PH+](CC[PH+](c2ccccc2)c2ccccc2)c2ccccc2)cc1
inactive: [1] 11.7% | [2] 4.85% | [3] -0.9% | [4] 15.2% | [5] 0.35% | [6] 20.4%

O=[N+]([O-])NC1=NCCN1CCCl
inactive: [1] -17.2% | [2] -13.6% | [3] -4.6% | [4] -25.1% | [5] -12.6% | [6] 9.15%

CCOP(=O)(O)SP(=O)(O)OCC.[Zn+2]
inactive: [1] -13.9% | [2] -11.8% | [3] -7% | [4] 2.9% | [5] -5.45% | [6] -0.35%

C1CCN2COCC2C1 (stereo unspecified)
inactive: [1] -16.2% | [2] -16.9% | [3] -38.5% | [4] 0.7% | [5] -17.2% | [6] 22.4%

COC1C(O)CC(OC2CC(Oc3cc4cc5c(c(O)c4c(O)c3C)C(=O)[C@@H](OC3CC(OC4CC(OC6CC(C)(O)C(OC(C)=O)C(C)O6)C(O)C(C)O4)C(O)C(C)O3)[C@H]([C@H](OC)C(=O)[C@@H](O)[C@@H](C)O)C5)OC(C)C2OC(C)=O)OC1C (stereo partly specified)
inactive: [1] 12.7% | [2] 24.9% | [3] 8.15% | [4] 60.2% | [5] 7.1% | [6] 29.2%

CCC1(CC)C(=O)NC(=NCCCC(N)C(=O)O)NC1=O (stereo unspecified)
inactive: [1] 8.75% | [2] -3.05% | [3] 8.15% | [4] 11.4% | [5] 23.6% | [6] 7.4%

CCOC(=O)/C(=C\c1ccc(N(C)C)cc1)[Se]c1ccccc1
inactive: [1] 12.7% | [2] -2.8% | [3] -0.3% | [4] 5% | [5] 18.6% | [6] 56.4%

CC(C)(C)c1cc(C=C(C#N)C#N)cc(C(C)(C)C)c1O
inactive: [1] 4.3% | [2] 10.6% | [3] 7.55% | [4] -32.8% | [5] 48.6% | [6] 6.45%

NCCc1ccccc1
inactive: [1] 0.15% | [2] -20.6% | [3] 1.5% | [4] -17.4% | [5] -18.3% | [6] -9.9%

CCc1ccc([N+](=O)[O-])cc1
inactive: [1] -9.25% | [2] -12% | [3] -19.7% | [4] -29.4% | [5] 1.35% | [6] 10.5%

OCCN=Cc1c[nH]c2ccccc12
inactive: [1] -49.9% | [2] -42.9% | [3] -28.1% | [4] 3.85% | [5] -42.5% | [6] -13.9%

NNC(=O)NNC(=O)NN
inactive: [1] -5.95% | [2] -3.1% | [3] -12.3% | [4] 1.65% | [5] -8.25% | [6] 9.9%

O=[N+]([O-])c1cc([As](=O)(O)O)ccc1S(=O)(=O)O
inactive: [1] -0.6% | [2] 7.65% | [3] 7% | [4] -3% | [5] 9.2% | [6] 2.2%

O=C(O)C(O)(c1ccccc1)c1ccco1 (stereo unspecified)
inactive: [1] 12.8% | [2] 1.8% | [3] -5.25% | [4] 21.3% | [5] -28.9% | [6] 12.7%
